SKKanGAS inh – S. pyogenes SKKanGAS growth inhibitors in kanamycin, primary screen, streptokinase expression inhibitor project, SKKanGAS strain, BacTiter-Glo luminescence; 6 h; inhibition, % at 7.5 µM; actives 1.3% (n = 300,000);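 active means mean replicate score, as percent of positive control median, at least 50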;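 further: strain carries kanamycin resistance gene driven by streptokinase promoter and grows in 40 µg/ml kanamycin; loss of luminescence reflects streptokinase promoter inhibition or plain growth inhibition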
tim10-1 inh – growth inhibitors of tim10-1 mutant yeast, primary screen, luminescence, uHTS; S. cerevisiae tim10-1 ts strain growth, BacTiter-Glo, 24 h; inhibition, % at 20 µM; actives 2.2% (n = 330,000);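 active means inhibition of at least 40%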;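 further: mutant grown at 25 °C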
tim23-1 inh – growth inhibitors of tim23-1 mutant yeast, primary screen, luminescence, uHTS. inhibition, % at 20 µM. AID 463212, 2010. S. cerevisiae tim23-1 growth, BacTiter-Glo luminescence, 24 h. actives 1.3% (n = 330,000);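 active means growth inhibition of the mutant yeast at or above 50%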;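 further: temperature-sensitive mutant grown at 25 °C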
TIM10 inh – growth inhibitors of isogenic TIM10 control yeast, primary screen, counter-screen for tim10-1 yeast inhibitor project, luminescence, uHTS. S. cerevisiae TIM10 strain growth, BacTiter-Glo luminescence, 24 h. inhibition, % at 10 µM. actives 1.4% (n = 330,000). AID 463195, 2010;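 active means inhibition of 40% or more at the single tested concentration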;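 further: wild-type TIM10 isogenic control strain grown at permissive 25 °C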
NLRP3 yeast inh – NALP3 inflammasome inhibitors in reconstituted yeast, primary screen, luminescence, uHTS; Yeast reconstituted NLRP3/ASC/caspase-1, beta-gal luminescence, 24 h; inhibition, % at 10 µM; actives 0.39% (n = 330,000); AID 2825, 2010;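 active means inhibition of 50% or more; inactive means inhibition below 50%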
PfHsp90 set2 – growth inhibition of PfHsp90-expressing yeast, primary screen, antimalarial PfHsp90 inhibitor project, S. cerevisiae, BacTiter-Glo luminescence, single point, set 2; BacTiter-Glo ATP, 48 h; yeast lacking PDR1 and PDR3 efflux regulators; AID 504621, 2011; inhibition, % at 9.4 µM; actives 0.32% (n = 310,000);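 active means every replicate shows inhibition above about 80%, whatever the replicate mean, limit read from the data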
tim10-1 conf – growth inhibitors of tim10-1 mutant yeast, confirmation, single concentration, luminescence, S. cerevisiae. shares compounds with tim10-1 inh. S. cerevisiae tim10-1 ts strain growth, BacTiter-Glo, 24 h. inhibition, % at 20 µM. actives 56% (n = 7,400);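 active means inhibition of yeast growth at or above a set limit in either of two repeat tests at 20 µM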;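 further: tim10-1 mutant grown at permissive 25 °C to find synthetic lethal compounds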
A number is an active result; . = inactive; / = no result shown. Compounds with a hit are over-represented: about 4.6% of the library has one in this group of screens.

SMILES	SKKanGAS inh	tim10-1 inh	tim23-1 inh	TIM10 inh	NLRP3 yeast inh	PfHsp90 set2	tim10-1 conf
N#Cc1sc(NCc2ccccc2)nc1Cl	.	40.7	.	.	.	.	.
Cc1cc(/C=C\c2ccc3cc(N(C)C)ccc3[n+]2C)c(C)n1-c1ccccc1	/	70.4	.	.	.	108.1	50.5
CCOC(=O)COc1ccc(/C=C2\NC(=S)N(CC)C2=O)cc1	.	.	.	.	.	.	.
COc1ccc(CCn2c(-c3ccco3)nc3nc4ccccc4nc32)cc1	.	41	.	.	.	.	.
CC(C)N(C(=S)Nc1cc(S(=O)(=O)N2CCOCC2)ccc1Cl)c1ccccc1	.	.	.	.	.	.	/
Cc1cc(C)nc(SCC(=O)N/N=C/c2ccc3c(c2)OCO3)n1	.	.	.	.	.	.	/
CC(=O)NC(C)c1cc(F)c2cccnc2c1O (stereo not drawn)	/	.	.	.	.	/	/
Cc1nn(Cc2ccc(Cl)cc2Cl)c(C)c1NC(=O)c1nn(C)cc1Cl	.	44	.	.	.	.	38
OCCN1CCN(CC/C=C2/c3ccccc3Sc3ccc(C(F)(F)F)cc32)CC1	.	51	.	.	.	.	.
O=C(c1ccccc1)N1CCSc2sccc2C1=O	.	/	/	/	/	.	/
CCOc1ccc(N2C(=O)/C(=C\c3ccccc3OC)S(=O)(=O)C2c2cccc([N+](=O)[O-])c2)cc1 (stereo not drawn)	.	45	.	.	.	110	41
Cc1ccccc1NS(=O)(=O)c1ccc2c(c1)oc(=O)n2C	.	.	.	.	.	.	/
CC(=O)Nc1nc(-c2ccccc2)nc(-c2ccccc2OC(C)=O)n1	.	48	.	.	.	.	.
CCCCCCN(C(=O)CCCCCN1C(=O)NC(c2ccc(-c3ccccc3)cc2)C(C(=O)OCc2ccccc2)=C1C)C(C)C(=O)NCCCC (stereo not drawn)	.	.	.	.	.	/	/
S=C(Nc1ccc2nsnc2c1)N1CCCC1	.	41	.	.	.	.	.
Cc1cc(C)nc(-n2nc(C)cc2NC(=O)CN2CCCC(C)C2)n1 (stereo not drawn)	.	44	.	.	.	.	.
CC(=O)Oc1ccc(OC(C)=O)c2c1CC(C)=C(C)C2	.	.	.	.	.	.	/
CC(c1ccccc1)N1C(=O)OC(C)(C)C1(C)O (stereo not drawn)	/	.	.	.	.	.	/
O=C(c1cc(COc2ccc(F)cc2Cl)on1)N1CCN(c2cnccn2)CC1	.	50	.	.	.	.	47
CC(NC(=O)c1ccc(-c2cc(C(F)(F)F)ccc2Cl)o1)c1ccccc1 (stereo not drawn)	.	.	.	.	.	.	/
CCOC(=O)c1nn(-c2ccccc2)c(=O)c2c(N)scc12	/	51.4	.	.	.	.	.
COc1ccc2nc(NC3=NCCC3)sc2c1	.	.	.	.	.	.	/
Cc1ccc(Cc2nc(-c3ccccn3)no2)cc1	.	.	.	.	.	.	/
CCN(CC)Cc1ccc(OC)c(Cl)c1	.	.	.	.	.	/	/
COc1cc(C2C(C#N)=C(N)Oc3cc4c(cc32)OCO4)cc(OC)c1OC (stereo not drawn)	.	.	.	.	.	.	/
SMILES	SKKanGAS inh	tim10-1 inh	tim23-1 inh	TIM10 inh	NLRP3 yeast inh	PfHsp90 set2	tim10-1 conf
O=C(c1cc2ccccc2cc1O)N1CCN(c2cccc(Cl)c2)CC1	.	47.0	.	.	.	/	30.1
Cc1cccc(NC(=S)N/C(=N/S(=O)(=O)c2ccccc2)c2ccccc2)c1	.	42	.	.	.	.	.
CC(=O)c1nnn(-c2ccc([N+](=O)[O-])cc2C)c1C	.	.	.	.	.	.	/
Cc1cc(OCCN2CCN(S(=O)(=O)c3ccccc3F)CC2)ccc1C(C)C	/	43	.	.	.	.	.
O=C(Nc1ccc2ccccc2c1)c1cccnc1	.	.	.	.	.	.	/
Cc1ccc(/C=C2\CCC3=C2OC(N)=C(C#N)C3c2ccc(C)cc2)cc1 (stereo not drawn)	.	46	.	.	.	.	34
O=C(Nc1ccc(F)cc1)C1CC2CCC1C2 (stereo not drawn)	.	.	.	.	.	.	/
Cc1sc(NC(=O)c2cc(-c3ccccc3)nc3ccccc23)c(C(N)=O)c1C	.	41	.	.	.	.	.
CC(=O)C1=C(C)N(Cc2ccccc2)C(=O)N[C@H]1c1cccc(C(F)(F)F)c1	.	.	.	.	.	.	/
C/C(=N/OC(=O)c1ccccc1)c1oc(C)nc1C	.	.	.	.	.	.	/
CCNC(=S)Nc1ccc(Cc2nc3ccccc3[nH]2)cc1	.	.	.	.	.	.	/
COc1ccc(OC)c2sc(N3CCCCC3)nc12	.	43.0	.	.	.	/	.
COc1ccc(N2CCC(CNC(=O)Nc3cccc(OC)c3)C2)cc1 (stereo not drawn)	.	46	.	.	.	/	40
CN1N=C(c2ccc(Cl)cc2)CC(c2ccc(Cl)cc2)C1=O (stereo not drawn)	.	42.4	.	.	.	.	.
N#CCCN1CCN(C(=S)c2ccc(-c3ccc(Cl)cc3)o2)CC1	.	44.7	.	.	.	/	.
CC(=O)Nc1ccc(-c2cn3c(n2)SCC3)cc1	.	.	.	.	.	.	/
Cc1nnc(SCC(=O)N2CCC(c3noc4ccc(F)cc34)CC2)s1	.	.	.	.	.	/	/
O=C(NC(=S)Nc1ccc(NC(=O)c2ccco2)cc1)c1ccccc1	.	.	.	.	.	.	/
CCN(CC)S(=O)(=O)c1ccc(Cl)c(NC(=O)COC(=O)c2nc3nc(C)cc(C)n3n2)c1	/	.	.	.	.	.	/
OCCN1CCN(CCCN2c3ccccc3Sc3ccc(C(F)(F)F)cc32)CC1	.	42	.	.	.	.	30
CC(NC(=S)Nc1ccc(Cl)cc1)C(c1ccccc1)N1CCOCC1 (stereo not drawn)	.	.	.	.	.	.	/
CN(C)c1ccnc2c[cH-]cc12.[Fe].c1ccc(-[c-]2[c-](-c3ccccc3)[c-](-c3ccccc3)[c-](-c3ccccc3)[c-]2-c2ccccc2)cc1 (stereo not drawn)	86	.	.	.	.	.	/
O=C(C1CCN(c2ncnc3c2nc2n3CCCCC2)CC1)N1CCN(c2ccc(F)cc2)CC1	.	44	.	.	.	.	.
Fc1ccc(COc2ccccc2C(=S)N2CCCC2)cc1	.	.	.	.	.	.	/
COc1ccc(-c2c(C#CC(C)(C)O)c3ccccc3n2C)cc1	/	.	.	.	.	.	/
CCSc1c([N+](=O)[O-])c(=O)n(-c2ccccc2)c2ccccc12	.	47	.	.	.	.	46
